Screening data (PubChem BioAssay)
Marburg entry inh: inhibitors of Marburg virus binding or cell entry | Marburg virus pseudotyped entry inhibition, cell reporter | Potency, µM (series often up to 37.8 µM), inactives show top-dose activity change, negative = inhibition, most hits filed as inhibitors | 300,000 compounds, 1.8% hits; calls by dose curve; tested in HEK293 cells; further: potency means the concentration at half of the fitted maximal effect
VACV Venus inh: vaccinia inhibition (Venus reporter); Vaccinia virus Venus reporter expression, fluorescence; 330,000 compounds, 0.46% hits; Potency, µM (doses to about 36.5 µM), for inactives: at the top dose activity change, negative = inhibition, actives largely listed as inhibitors; calls by dose curve; tested in A549 cells; further: potency means the concentration at half of the fitted maximal effect; nearly all actives have a fitted effect of over 30% in size
LASV entry inh: inhibitors of Lassa virus binding or cell entry; Potency, µM (top dose mostly 37.9 µM), without a hit: at the highest dose activity change, negative = inhibition, actives largely listed as inhibitors; Lassa virus pseudotype entry inhibition, cell reporter; 300,000 compounds, 1.2% hits; AID 540256; calls by dose curve; tested in HEK293 cells; further: potency means the concentration at half of the fitted maximal effect; nearly all actives have a fitted effect of over 50% in size
HCV inhibitor: inhibitors of hepatitis C virus infection; Huh7.5.1 HCVcc-Cre infection, luciferase reporter, 44 h; 340,000 compounds, 3.4% hits; Potency, µM (titrated, usually from 41.8 µM), for the others: top-dose activity change, negative = inhibition, hits mostly inhibitors; AID 651820; active means well fitted inhibition curve with a large enough effect; inconclusive means small, poorly fitted or top-dose-only effect, or another doubt; inactive means no such curve, though single readings can be large or run the other way; further: potency means the concentration at half of the fitted maximal effect
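Infectious HCVcc-Cre (~0.5 moi) was added to cells just after compound, with cells seeded 4 h earlier at 1,000 per well. Luciferase activity after 44 h culture reported infection; substrate was incubated 15 min at room temperature before reading.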
VACV mCherry inh: inhibitors of vaccinia virus infection (mCherry reporter signal) | 310,000 compounds, 0.63% hits | Vaccinia virus mCherry reporter infection, fluorescence | AID 720579 | Potency, µM (doses to about 36.5 µM), without a hit: top-dose activity change, negative = inhibition, actives largely listed as inhibitors; calls by dose curve; tested in A549 cells; further: potency means the concentration at half of the fitted maximal effect; nearly all actives have a fitted effect of over 35% in size
HCMV inh: inhibitors of human cytomegalovirus | HFF cells, HCMV-luciferase reporter, 72 h; stronger effect = lower value | activity change, negative = inhibition, % at 57.5 µM | 410,000 compounds, 4.5% hits | AID 1259415; in the data active means activity change below about -60%; inconclusive means no clear call, values can overlap the other calls; inactive means above about -39%
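Human foreskin fibroblasts infected with luciferase-reporter HCMV at MOI 1 PFU/cell, compounds at two doses. Luciferase measured 72 h post infection; normalized to buffer-only basal and Salinomycin (10uM) controls.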
Numbers without * were called inactive; i = inactive; u = inconclusive; x = no result given; + = active, no number; [ ] = remark or other dose. In the library only some 7.8% were active in any assay of this set; here they are far more common. On the % scale 0 is the no-effect control and ±100 the full control effect.

SMILES	Marburg entry inh	VACV Venus inh	LASV entry inh	HCV inhibitor	VACV mCherry inh	HCMV inh
N#Cc1nc(-c2ccc(COc3ccc(Cl)cc3)o2)oc1N1CCC(C(N)=O)CC1	13%[46.1 µM]	-24%	-13%[46.1 µM]	x	-27%	-65*
Cc1ccccc1S(=O)(=O)Cc1ccc(C(=O)N2CCN(c3ccccc3F)CC2)o1	u	-12%	u	10µM*	-10%	-34
Cc1cc(C)n(CCc2nc(-c3cccs3)cs2)n1	5%	-25%	-10%	14%	x	20
COc1ccccc1NC(=O)C(=O)c1cc(C)n(-c2cc(C)cc(C)c2)c1C	-18%[46.1 µM]	6%	-15%[46.1 µM]	x	-11%	-4
Cc1ccc(Cc2c(C)nc3c(-c4ccccc4)c(C)[nH]n3c2=O)cc1	u	u	8%[46.1 µM]	x	u	-73*
CCC1=Nc2cc(C(=O)NCCc3ccccc3)ccc2Sc2ccc(Cl)cc21	-14%[46.1 µM]	-28%	u	x	-25%	4
CC(=O)Nc1ccc(CN(C)c2c(C)nc3ccc(C(=O)NC4CCN(Cc5ccccc5)CC4)cn23)cc1	x	-22%	x	x	0%	-97*
CC1(c2ccc3ccccc3c2)NC(=O)N(CC(=O)N2CCC(C(N)=O)CC2)C1=O (stereo not drawn)	8%[46.1 µM]	0%	u	28%	i	-1
Cc1c(C(=O)NCC(C)C)sc2ncnc(NCC3CCCO3)c12 (stereo not drawn)	x	-1%	x	x	-11%	x
COc1ccccc1CN1CCOc2ccc(C(C)(O)CN(C)C)cc2C1 (stereo not drawn)	x	-13%	x	x	-3%	x
CSC1(SC2=NCCN2)SC2(NCCN2)S1	10µM*	-12%	10%	u	i	u
O=C(Nc1ccc(Oc2ccc3nc(NC(=O)c4ccco4)[nH]c3c2)cc1)Nc1cc(C(F)(F)F)ccc1F	x	x	7.9µM*	x	x	x
O=c1[nH]c(=O)n([C@H]2C[C@H](O)[C@@H](CO)O2)cc1C(F)(F)F	u	u	u	u	u	-1
Cn1nc([N+](=O)[O-])nc1Oc1ccc2ccccc2c1	-7%	x	0%	8%	x	-65*
COc1ccc(C(NC(=O)C2CCN(Cc3ccc(Oc4ccccc4)cc3)CC2)c2ccccn2)cc1 (stereo not drawn)	x	-21%	x	x	i	-9
Cc1ccccc1NC(=O)CSc1nc(-c2ccc(F)cc2)nc2c1Cc1ccccc1O2	3%[46.1 µM]	-9%	7%[46.1 µM]	x	-6%	40
O=C(CSc1n[nH]c(-c2ccccc2Cl)n1)NCCc1ccccc1	x	-14%	-20%[46.1 µM]	x	-9%	4
Cc1ccc(C)c2nc3sc(C(=O)N4CCOCC4)c(N)c3cc12	u	-12%	-16%[46.1 µM]	u	-28%	-39
C=CCNc1nc(C(F)(F)F)nc2c1nnn2Cc1ccccc1Cl	x	x	x	1%	x	24
COc1ccc(-n2ccnc2SCC(=O)Nc2ccc3c(c2)OCO3)cc1	x	2%	23%[46.1 µM]	x	-10%	-74*
CN(CC1CCCO1)S(=O)(=O)c1ccc(C(=O)Nc2ccccc2F)cc1 (stereo not drawn)	0%	-16%	-22%	17%	-12%	-12
COC(=O)c1ccc(C(=O)N2CCc3c(C(=O)NC(C)c4ccco4)c(OC)cc(=O)n3CC2)cc1 (stereo not drawn)	x	0%	x	x	-12%	x
CN(CC(=O)Nc1ccccc1Br)C(=O)CNC(=O)c1ccc(Oc2ccccc2)cc1	x	x	x	u	x	-63*
N/N=C/C(=N\Nc1ccc(Cl)cc1)C(=O)c1ccncc1	u	-20%	u	22µM*	u	-27
CCCCCCCCCCCCCCCCOC[C@H](COP(=O)([O-])OCC[N+](C)(C)C)OC(=O)NC	x	-12%[3.33 µM]	x	x	-17%[3.33 µM]	x
SMILES	Marburg entry inh	VACV Venus inh	LASV entry inh	HCV inhibitor	VACV mCherry inh	HCMV inh
CCOCC(O)CNc1ccccc1 (stereo not drawn)	u	-7%	5%	30%	i	u
COc1cc(N)c(Cc2nccc3cc(OC)c(OC)cc23)cc1OC	-15%[46.1 µM]	1%	u	-19%	u	2
COCCCNC(=O)c1cc2cc(S(=O)(=O)N3CCCCC3)ccc2n1C	x	-18%	-16%[46.1 µM]	x	-21%	-35
COc1cc(NC(=O)Cc2nn(C)c(=O)c3ccccc23)cc(OC)c1	u	u	-19%	10µM*	x	-88*
Cc1ccc(C(=O)N/N=C/c2ccc(-c3ccccc3[N+](=O)[O-])o2)cn1	5%	u	18%	-8%	u	-64*
CCN(CC)c1ccc(/C=C/c2ccc3ccc(OC)cc3[n+]2CC)cc1	x	x	x	2.2µM*	x	-97*
COc1cccc(OC)c1C(=O)Nc1ccc(NC(=O)c2ccco2)cc1	9%	-21%	0%	15%	u	x
COC(=O)c1cc2oc3ccccc3c2n1Cc1ccc(C)cc1	-7%[46.1 µM]	-1%	x	x	-8%	-30
CCO[C@@H]1OC(C(=O)NCc2nc3ccccc3[nH]2)=C[C@H](C)[C@H]1CCCO	x	-13%	x	-17%	-2%	-40
CCCCCn1cc2c(c1-c1ccc(Cl)cc1)c(=O)n(C)c(=O)n2C	13%[46.1 µM]	-20%	u	x	-21%	0
CCCCN1CC(c2nc3ccccc3n2CCCCOc2ccccc2C)CC1=O (stereo not drawn)	u	-21%	2%[46.1 µM]	x	-20%	-68*
Cc1nn(Cc2ccc(Cl)c(Cl)c2)c(C)c1NC(=O)c1cc(-c2ccc3c(c2)OCO3)on1	6.5µM*	x	u	u	x	-73*
COc1ccc(CCNC(=O)c2ccc(-c3ccc([N+](=O)[O-])cc3)o2)cc1OC	u	-21%	u	-25%	-1%	-69*
CC1Cc2ccccc2N1c1ncnc(N)c1[N+](=O)[O-] (stereo not drawn)	13%	x	10%	7%	x	-101*
COc1ccc(C(=O)Nc2ccccc2C(=O)N/N=C/c2ccccn2)cc1OC	u	u	10µM*	u	u	-109*
O=C(Nc1ccc(-c2nc3cccnc3s2)cc1)c1ccc(Br)o1	x	-21%	x	11µM*	-10%	-91*
CCN1CCN(C(c2ccc(SC)cc2)c2c(O)cc(C)n(CCOC)c2=O)CC1 (stereo not drawn)	x	-8%	u	x	-15%	12
CCO[C@H]1OC(C(=O)N2CCN(C)CC2)=C[C@@H](C(C)(C)C)[C@@H]1CCCO	x	-5%	x	u	-9%	-7
CCN(CC)S(=O)(=O)c1cccc(-n2c(O)c(C=Nc3ccccc3C(=O)O)c3ccccc3c2=O)c1	x	-21%	x	u	u	-79*
